Experimental data reported in PubChem BioAssay (EPA / NIEHS).
Records with an inconclusive call do not appear. Active and inactive are the calls of the source. The calls were made as follows: active = hit-call score of the fitted dose curve at least 0.9, where 1 is the maximum; inconclusive = response in the unintended direction; inactive = score below 0.9.

Experiments:
[1] = TOX21_p53_BLA_p2_viability: Viability Assessment in the Tox21 HCT-116 p53 Agonism Beta-lactamase Assay, Phase 2 (AID 2283591);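 also: actives lower the ATP signal meaning cytotoxicity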
How it was run: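 HCT116 p53-bla cells, 4000/well, dosed after 5 h plating (217-fold dilution of DMSO stocks) and incubated 16 h at 37C. Viability taken as cellular ATP by CellTiter-Glo luminescence after 30 min RT; signal loss marks cytotoxicity.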

[2] = TOX21_p53_BLA_p5_viability: Viability Assessment in the Tox21 HCT-116 p53 Agonism Beta-lactamase Assay, Phase 5 (AID 2283600)
How it was run: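 Decreased CellTiter-Glo luminescence denotes lost viability. Exposure: 16 h at 37C, 5% CO2, with compounds from DMSO stocks diluted 217-fold in wells of 4000 cells.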

[3] = target: Cellular tumor antigen p53 (Homo sapiens) (UniProt P04637); assay: TOX21_p53_BLA_p3_ratio: Tox21 HCT-116 p53 Agonism Beta-lactamase Assay, Ratio, Phase 3 (AID 2283596)
How it was run: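 Cells were seeded at 4000/well, rested 5 h at 37C, then dosed with DMSO compound solutions (217-fold dilution) for 16 h. CCF4-AM substrate was loaded for 2 h at room temperature, and the 460/530 nm emission ratio was fitted for gain of signal versus DMSO.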

[4] = target: Cellular tumor antigen p53 (Homo sapiens) (UniProt P04637); assay: TOX21_p53_BLA_p5_ratio: Tox21 HCT-116 p53 Agonism Beta-lactamase Assay, Ratio, Phase 5 (AID 2283599)
How it was run: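 HCT-116 p53-bla cells (4000/well) plated 5 h, dosed with compound (217-fold DMSO dilution) for 16 h at 37 C; CCF4-AM substrate 2 h at room temperature. Activity is the 460/530 nm emission ratio (405 nm excitation), fitted in gain-of-signal direction versus DMSO.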

[5] = target: Cellular tumor antigen p53 (Homo sapiens) (UniProt P04637); assay: TOX21_p53_BLA_p4_ratio: Tox21 HCT-116 p53 Agonism Beta-lactamase Assay, Ratio, Phase 4 (AID 2283601)
How it was run: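 HCT-116 p53 beta-lactamase reporter cells (4000/well) preincubated 5 h, then compound (217-fold dilution of DMSO stock) for 16 h at 37C. CCF4-AM substrate added 2 h at room temperature; 460/530 nm emission ratio fitted upward versus DMSO.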

[6] = TOX21_p53_BLA_p4_viability: Viability Assessment in the Tox21 HCT-116 p53 Agonism Beta-lactamase Assay, Phase 4 (AID 2283597);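 also: hits lower the luminescence signal meaning cytotoxicity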
How it was run: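 4000 HCT116 cells per well; 5 h attachment; compounds from DMSO, 217-fold dilution; 16 h at 37C. Then CCF4-AM, 2 h RT, followed by CellTiter-Glo, 30 min RT, luminescence. Decrease = cytotoxicity.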

[7] = target: PGR (gene 5241) (UniProt P06401); assay: TOX21_PR_BLA_Followup_Antagonist_ratio: Tox21 HEK293 Progesterone Receptor (PR) Antagonism Beta-lactamase Follow-Up Assay, Ratio (AID 2283934);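 also: PR-UAS-bla HEK293T cells stimulated with 1 nM R5020 agonist for 16 hr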
How it was run: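 Cells are plated, rested 6 hr, then dosed with test compound in DMSO and challenged with 1 nM promegestone. After 16 hr incubation, substrate loading for 2 h at room temperature precedes fluorescence reading; viability is measured in the same wells.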

[8] = TOX21_PR_BLA_Followup_Agonist_viability: Viability Assessment in the Tox21 HEK293 Progesterone Receptor (PR) Agonism Beta-lactamase Follow-Up Assay (AID 2283935);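 also: signal loss means lower viability so actives are cytotoxic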
How it was run: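 Cells were plated in medium with 2% charcoal-stripped FBS and rested 6 hr. Compounds in DMSO were then added for 16 hr at 37C, followed by the FRET substrate step and CellTiter-Glo luminescence after 30 min.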

[9] = TOX21_PR_BLA_Followup_Antagonist_viability: Viability Assessment in the Tox21 HEK293 Progesterone Receptor (PR) Antagonism Beta-lactamase Follow-Up Assay (AID 2283936);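 also: cells exposed to compound with R5020 agonist for 16 h; hits lower the luminescence signal meaning cytotoxicity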
How it was run: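 PR-UAS-bla HEK293T cells in medium with 2% charcoal-stripped FBS were treated with compounds plus R5020 for 16 hr at 37C. After the beta-lactamase read, CellTiter-Glo was added to the same wells and luminescence read after 30 min at room temperature.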

[10] = target: PGR (gene 5241) (UniProt P06401); assay: TOX21_PR_LUC_Followup_Antagonist: Tox21 HEK293 Progesterone Receptor (PR) Antagonism Luciferase Follow-Up Assay (AID 2283938);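 also: curve fitted upward as signal gain over DMSO baseline despite antagonist label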
How it was run: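 HEK293-PR-A-luc cells, 3,000/well, preincubated 5 h at 37C before compound addition in DMSO; 16 h compound exposure at 37C. ONE-Glo luciferase luminescence read after 30 min at room temperature, fitted relative to DMSO baseline.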

[11] = TOX21_PR_LUC_Followup_Agonist_viability: Viability Assessment in the Tox21 HEK293 Progesterone Receptor (PR) Agonism Luciferase Follow-Up Assay (AID 2283941);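 also: loss of signal means cytotoxicity so actives lower viability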
How it was run: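 Multiplexed viability endpoint of the PR agonist luciferase follow-up: HEK293-PR-A-luc cells treated 16 h at 37C, with viability scored as decrease in CellTiter-Glo ATP signal.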

[12] = target: Thyroid hormone receptor alpha (Rattus norvegicus) + Thyroid hormone receptor beta (Rattus norvegicus) (UniProt P18113+P63059); assay: TOX21_TR_LUC_GH3_Antagonist_Followup: Tox21 GH3 Thyroid Hormone Receptor Antagonism Luciferase Follow-Up Assay (AID 2283942)
How it was run: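 Luminescence read-out (ONE-Glo, 30 min at room temperature) in GH3 reporter cells challenged with 1.0 nM T3 final. Compounds ran at 92 uM to 5nM over 15 concentrations for 24 h; DMSO served as negative control and baseline.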

[13] = target: THRB (gene 7068) (UniProt P10828); assay: TOX21_TRB_BLA_Antagonist_Followup_ratio: Tox21 Thyroid Hormone Receptor beta Antagonism Beta-lactamase (BLA) Follow-Up Assay, Ratio (AID 2283958)
How it was run: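 Cells were plated and allowed to attach for 5 h, then dosed with compounds in DMSO at 11 concentrations for 18 h at 37C. Beta-lactamase reporter activity was measured via CCF4-AM FRET as the 460:530 nm ratio.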

Measured: AC50

Sequence of Cellular tumor antigen p53 (Homo sapiens) (P04637 whole entry, looked up): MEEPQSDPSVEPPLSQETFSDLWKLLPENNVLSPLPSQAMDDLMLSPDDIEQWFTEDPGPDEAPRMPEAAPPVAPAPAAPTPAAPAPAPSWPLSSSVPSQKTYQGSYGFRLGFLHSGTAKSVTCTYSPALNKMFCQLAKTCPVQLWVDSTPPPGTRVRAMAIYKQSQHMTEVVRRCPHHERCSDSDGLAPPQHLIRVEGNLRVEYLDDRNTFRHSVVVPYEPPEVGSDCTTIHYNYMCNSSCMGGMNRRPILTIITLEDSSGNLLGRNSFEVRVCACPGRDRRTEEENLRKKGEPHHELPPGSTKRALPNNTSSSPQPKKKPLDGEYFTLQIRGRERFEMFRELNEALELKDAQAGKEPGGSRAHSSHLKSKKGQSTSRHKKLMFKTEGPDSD
Sequence of PGR (gene 5241) (P06401 whole entry, looked up): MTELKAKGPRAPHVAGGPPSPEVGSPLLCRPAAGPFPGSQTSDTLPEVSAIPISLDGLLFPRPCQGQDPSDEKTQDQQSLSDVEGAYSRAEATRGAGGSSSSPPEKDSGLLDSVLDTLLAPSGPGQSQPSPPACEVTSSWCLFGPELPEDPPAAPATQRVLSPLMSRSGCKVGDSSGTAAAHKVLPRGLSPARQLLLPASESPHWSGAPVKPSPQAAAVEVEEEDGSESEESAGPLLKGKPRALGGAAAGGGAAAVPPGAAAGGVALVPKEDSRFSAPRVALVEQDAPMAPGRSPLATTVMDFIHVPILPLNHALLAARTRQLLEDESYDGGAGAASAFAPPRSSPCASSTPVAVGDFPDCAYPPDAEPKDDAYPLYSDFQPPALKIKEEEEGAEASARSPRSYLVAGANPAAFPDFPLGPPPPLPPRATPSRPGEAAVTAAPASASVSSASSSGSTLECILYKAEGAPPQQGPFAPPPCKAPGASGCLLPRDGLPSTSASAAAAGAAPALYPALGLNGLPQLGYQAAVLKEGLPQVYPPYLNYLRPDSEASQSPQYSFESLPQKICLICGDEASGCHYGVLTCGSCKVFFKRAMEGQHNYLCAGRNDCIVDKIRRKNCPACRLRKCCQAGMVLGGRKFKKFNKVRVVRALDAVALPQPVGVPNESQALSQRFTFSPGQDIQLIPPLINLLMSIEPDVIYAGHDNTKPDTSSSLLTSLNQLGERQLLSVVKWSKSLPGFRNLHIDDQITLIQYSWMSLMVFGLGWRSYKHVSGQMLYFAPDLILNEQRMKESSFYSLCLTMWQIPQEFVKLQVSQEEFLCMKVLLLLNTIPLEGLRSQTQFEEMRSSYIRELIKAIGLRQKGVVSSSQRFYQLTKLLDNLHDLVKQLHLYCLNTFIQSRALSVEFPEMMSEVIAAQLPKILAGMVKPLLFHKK
Sequence of THRB (gene 7068) (P10828 whole entry, looked up): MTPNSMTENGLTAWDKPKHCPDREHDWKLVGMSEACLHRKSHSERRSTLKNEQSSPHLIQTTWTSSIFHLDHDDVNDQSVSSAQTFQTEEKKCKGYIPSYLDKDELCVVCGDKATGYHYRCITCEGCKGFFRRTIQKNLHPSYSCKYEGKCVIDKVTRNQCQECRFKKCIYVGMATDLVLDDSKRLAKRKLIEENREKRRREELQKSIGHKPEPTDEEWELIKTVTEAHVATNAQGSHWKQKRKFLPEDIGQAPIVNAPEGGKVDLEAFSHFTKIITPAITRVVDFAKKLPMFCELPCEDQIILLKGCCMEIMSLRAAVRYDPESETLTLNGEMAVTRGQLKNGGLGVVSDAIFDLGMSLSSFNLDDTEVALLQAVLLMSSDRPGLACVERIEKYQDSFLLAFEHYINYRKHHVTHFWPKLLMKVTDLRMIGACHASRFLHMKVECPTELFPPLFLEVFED

C=CC(=C)C
inactive: [1] | [2]

CC(C)(C)C(=O)Cl
inactive: [1] | [3] | [4] | [2] | [5]

CN1CC[C@]23c4c5ccc(O)c4O[C@H]2[C@@H](O)CC[C@H]3[C@H]1C5
inactive: [1] | [3] | [6] | [4]

Brc1ccccc1
inactive: [1] | [6] | [2]

CNC(C)(C)Cc1ccccc1
inactive: [1] | [4] | [2] | [5]

O=[N+]([O-])c1ccc(CBr)cc1
inactive: [1] | [6]
active: [3] 94.3 µM

CCC1(CC)C(=O)C=CNC1=O
inactive: [1] | [3] | [6] | [4] | [2] | [5]

ClC(Cl)=C(Cl)Cl
inactive: [1] | [6] | [4] | [2] | [5]

CN(C)C(=O)Oc1cc(OC(=O)N(C)C)cc(C(O)CNC(C)(C)C)c1 (stereo not drawn)
inactive: [1] | [3] | [5]

COc1cc(CC(C)N)cc2c1OCO2 (stereo not drawn)
inactive: [1] | [3] | [6] | [4] | [5]

CS(=O)(=O)Cl
inactive: [1] | [6] | [2] | [5]

Oc1ccc2c3c1O[C@H]1[C@@H](O)CC[C@@]4(O)[C@@H](C2)N(CC2CCC2)CC[C@]314
inactive: [1] | [3] | [6] | [2] | [5]

CCCCC(=O)Cl
inactive: [1] | [3] | [6]

CC[C@H]1C[C@H]2[C@@H]3CCC4=CC(=O)CC[C@@H]4[C@H]3CC[C@]2(C)[C@H]1O
not listed: [4]
inactive: all other assays above

CC(=O)[C@H]1CC[C@H]2[C@@H]3CC[C@H]4C[C@H](O)CC[C@]4(C)[C@H]3C(=O)C[C@]12C
inactive: [1] | [6]

O=C(O)c1cc(Cl)ccc1Cl
inactive: [1] | [3] | [2]

Cc1nnc2n1-c1sc(Br)cc1C(c1ccccc1Cl)=NC2
inactive: [1] | [3] | [6] | [4] | [2] | [5]

CCN(CC)CCOC(=O)C(C)(c1ccccc1)c1ccccc1
inactive: [1] | [6] | [4]

c1ccc(C2(c3ccccc3)CC2C2=NCCN2)cc1 (stereo not drawn)
inactive: [1] | [6] | [2]

NNC(=O)c1ccccc1
inactive: [1] | [3] | [4] | [2] | [5]

Cc1nnc2n1-c1ccc(Cl)cc1C(c1ccccc1)=NC2
inactive: [1] | [3] | [6] | [4] | [5]

CCN(C(C)=O)c1cccc(-c2ccnc3c(C#N)cnn23)c1
inactive: [1] | [4] | [2] | [5]

O=C(Cl)/C=C/C(=O)Cl
inactive: [1] | [6] | [4] | [2] | [5]

O=c1oc2ccccc2c(O)c1C1CCCc2ccccc21 (stereo not drawn)
inactive: [1] | [3] | [4] | [2]

O=[N+]([O-])c1cc(Cl)c(Cl)c(Cl)c1
inactive: [1] | [3] | [4] | [2]
